The whole screen tested about 50,000 compounds, of which about 800 (1.6%) showed an effect of 50% or more. What follows is part of a selection rich in strong results, with near analogues and random picks from the rest.
Each compound was assayed against Bcl-2-like protein 10 (Homo sapiens) (UniProt Q9HD36) (assay: Phenotype converters, Bcl-B/TR3 peptide binding displacement, primary biochemical FP (AID 1240;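 also: 0% = Bcl-B with tracer peptide and DMSO and 100% = tracer peptide lacking Bcl-B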)). Settings: GST-Bcl-B / FITC-TR3 peptide fluorescence polarization; stronger effect = higher value; compound at 3.75 mg/L.
Bcl-2-like protein 10 (Homo sapiens), sequence (Q9HD36 whole entry, looked up): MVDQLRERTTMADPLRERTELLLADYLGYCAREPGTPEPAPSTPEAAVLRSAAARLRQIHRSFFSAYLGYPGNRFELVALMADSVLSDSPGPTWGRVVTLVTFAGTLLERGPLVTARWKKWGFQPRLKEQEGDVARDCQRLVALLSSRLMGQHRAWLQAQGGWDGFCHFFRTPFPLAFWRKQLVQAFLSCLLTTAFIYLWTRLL

Row | Structure (SMILES) | displacement [%]
1 | COc1ccc(Br)cc1/C=C\C(=O)Nc1ccc([N+](=O)[O-])cc1OC | 4.8
2 | Cc1ccc(/C=N\N2CCN(c3ccccc3)CC2)cc1 | -3.9
3 | C=CCOc1ccc(Cl)cc1/C=C1/C(=N)N2N=C(CCC)SC2=NC1=O | -25.3
4 | COc1cc(C=O)ccc1Oc1ccc([N+](=O)[O-])cc1 | 5
5 | Oc1c(Cl)cc(Cl)cc1C=Nc1cccc(C(F)(F)F)c1 | 2.4
6 | COc1sc(SC)cc1/C=N/NC(=O)C(NC(=O)c1ccccc1)c1n[nH]c(=O)c2ccccc12 (stereo not given) | -7.7
7 | Cc1ccc(-c2ccc(C=C3C(=O)NC(=O)NC3=O)o2)c(Br)c1 | -9.6
8 | COc1ccc(/C(O)=C/c2nc3ccccc3oc2=O)cc1 | -1.7
9 | Cc1cc(Nc2ccccc2)nn1C(=O)c1ccc(Cl)cc1 | -10.9
10 | COc1cc(NC(=O)c2ccc(-c3ccccc3[N+](=O)[O-])o2)ccc1NC(=O)c1ccco1 | 7.1
11 | Nc1n[nH]c(N)c1N=Nc1cccc(C(F)(F)F)c1 | -2.4
12 | O=S(=O)(Nc1nc2ccccc2nc1Nc1ccccc1)c1ccccc1 | 16.9
13 | C=CCN1C(=O)/C(=C/c2cccc(OCc3ccccc3Cl)c2)SC1=S | -4.4
14 | Cc1ccc(Cc2cnc(NC(=O)c3cccc([N+](=O)[O-])c3)s2)cc1 | 26.3
15 | Cc1cccc(N2C(=O)S/C(=C\c3ccccc3)C2=O)c1 | 12.3
16 | Cc1cc(Nc2ccc3c(c2)OCO3)n2c(nc3ccccc32)c1C#N | 135
17 | O=c1/c(=C/c2cc([N+](=O)[O-])ccc2Cl)sc2nc3ccccc3n12 | -7.5
18 | COc1ccc(-c2ccc(-c3nnc(-c4cccc(C)c4)o3)cc2)cc1 | -5.4
19 | CCCC1=NN2C(=N)/C(=C/c3ccc(-c4ccc([N+](=O)[O-])cc4Br)o3)C(=O)N=C2S1 | 129
20 | COc1ccc(/C=C2\NC(=S)N(c3ccccc3)C2=O)cc1OC | 41.7
21 | CCN(CC)CCN1C(=O)C(O)=C(C(=O)/C=C/c2ccccc2)C1c1ccc(Br)cc1 (stereo not given) | 11.4
22 | O=C(O)c1ccc(NC(=O)c2ccc(Cl)cc2)cc1 | -3.6
23 | COc1ccc(Cl)cc1NC(=O)c1cc(-c2cccs2)nc2ccccc12 | 8.5
24 | Cc1ccccc1NC(=O)c1ccc2ccccc2n1 | -3.8
25 | COc1cc(/C=C2\SC(N)=NC2=O)cc(OC)c1 | -9.9

Row | Structure (SMILES) | displacement [%]
26 | Cc1ccc(-c2csc(NC(=O)c3sc4ccccc4c3Cl)n2)c(C)c1 | 2.6
27 | NC1=NC(=O)/C(=C\c2ccc(-c3ccc([N+](=O)[O-])cc3)o2)S1 | 3.2
28 | CC(=O)N/C(=C\c1ccc(F)cc1)C(=O)NC(C(=O)O)C(C)C (stereo not given) | 81.8
29 | Cc1ccc(-n2c(O)c(/C=N/n3cnnc3)c3ccccc3c2=O)cc1 | 5.8
30 | O=C(CSc1nc2ccccc2s1)Nc1ncccn1 | 57.1
31 | Cc1cc(C=C2C(=O)NC(=O)NC2=O)c(-c2ccccc2)n1-c1ccccc1 | 150
32 | COc1cc(/C=C2/C(=O)NC(=O)N(c3ccccc3)C2=O)ccc1OCC(=O)O | 6.2
33 | O=C(/C=C/c1ccc(-c2cccc([N+](=O)[O-])c2)o1)c1cc2ccccc2o1 | 119
34 | COc1cc(/C=C2\SC(=S)N(NC(=O)c3ccccc3Br)C2=O)ccc1O | -21.3
35 | COc1cc(/C=c2\sc3nc4ccccc4n3c2=O)cc(Cl)c1OCCOc1ccc(Br)cc1 | -2.9
36 | Nc1ccc2nn(-c3ccc([N+](=O)[O-])cc3)nc2c1 | -8.4
37 | CN1C(=O)NC(=O)/C(=C/c2ccc(-c3cccc(Cl)c3Cl)o2)C1=O | 74.5
38 | CCOc1ccc(C(=O)Nc2cc(OC)ccc2OC)cc1Br | -9
39 | COc1cccc(-n2c(O)c(C=Nc3cccc(Cl)c3)c(=O)[nH]c2=O)c1 | -3.7
40 | COc1cc(/C=C2\SC(=S)N(c3ccc(F)cc3)C2=O)cc(OC)c1OC | 3.3
41 | CC(C)c1ccc(/C=C2/SC(=O)N(c3ccccc3)C2=O)cc1 | 1.4
42 | COc1ccccc1C1=N/C(=C\c2ccc3c(c2)OCO3)C(=O)O1 | 111
43 | O=C(CC1S/C(=N\N=C\c2ccco2)NC1=O)Nc1ccc(C(=O)O)cc1 (stereo not given) | -0.3
44 | O=C(Nc1ccc2nn(-c3ccc(F)cc3)nc2c1)c1ccc(-c2ccc([N+](=O)[O-])cc2)o1 | 8.2
45 | CC1=NN(C(N)=S)C2(O)CC3C(C12)C3(C)C (stereo not given) | 7.5
46 | O=c1/c(=C/c2ccc(Sc3ccccc3)o2)sc2nc3ccccc3n12 | 48.5
47 | CCOC(=O)C(=CNc1ccccc1C(C)C)C(=O)OCC | -7.2
48 | CCOC(=O)C1=C(C)N=c2s/c(=C\c3ccc(C)cc3)c(=O)n2C1c1cccc([N+](=O)[O-])c1 (stereo not given) | 127
49 | Cc1cc(/C=C2\C(=O)NC(=O)N(C)C2=O)c(C)n1-c1ccc(N(C)C)cc1 | 124
50 | CCOC(=O)CNC1CC(C)(C)NC(C)(C)C1 | -1.2

Source: PubChem BioAssay AID1240 (Sanford-Burnham Center for Chemical Genomics, 2008)
